High-throughput results from PubChem BioAssay.
IMPase cell inh: IMPase inhibition in cells | 120,000 tested, under 10 active | CHO-M1 cells, IP1 accumulation, HTRF TR-FRET ratio | AID 901 | inhibition (IP1 accumulation), % at 46.1 µM | P97697; active means well fitted curve in the direction sought with a large enough effect in the signal ratio, not every such curve was filed as active; inconclusive means small, poorly fitted or top-dose-only effect, or a change in a side signal; inactive means no such curve, though single readings can be large or run the other way; the % refers to the signal ratio;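 further: cells stimulated with carbachol in lithium chloride buffer; higher means more IMPase inhibition seen as more IP1 and lower FRET ratio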
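Cellular IMPase inhibition is scored as a rise in cytosolic IP1, detected by competitive TR-FRET between d2-labelled IP1 and a europium anti-IP1 antibody. M1-expressing CHO cells were stimulated with carbachol for 30 min at 37C, with lithium (50 mM LiCl) present in the buffer.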
HPGD inh: HPGD (human) dehydrogenase inhibition. purified HPGD, NADH fluorescence kinetic, PGE2 substrate. AID 894. actives 4.3% (n = 150,000). P15428. Potency, µM, hits mostly inhibitors
Target sequence (P15428 whole entry, looked up): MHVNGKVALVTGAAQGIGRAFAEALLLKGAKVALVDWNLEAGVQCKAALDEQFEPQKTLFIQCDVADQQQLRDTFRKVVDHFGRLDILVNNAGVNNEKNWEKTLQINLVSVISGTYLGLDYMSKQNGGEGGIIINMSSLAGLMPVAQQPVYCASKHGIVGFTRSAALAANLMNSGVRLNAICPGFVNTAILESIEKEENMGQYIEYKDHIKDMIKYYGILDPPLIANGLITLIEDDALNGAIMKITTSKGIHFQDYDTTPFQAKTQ
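20 nM HPGD preincubated 15 min at room temperature with compound in 50 mM Tris-HCl pH 8, 0.01% Tween 20. Started with 1 mM NAD+ and 30 uM prostaglandin E2; NADH fluorescence (360/450 nm) read 5 times over 30-s intervals, last minus first.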
ALDH1A1 inh: inhibitors of human aldehyde dehydrogenase 1A1; Purified ALDH1A1, NADH fluorescence, propionaldehyde substrate; Potency, µM (top dose mostly 75.3 µM), usual class: inhibitors; actives 7.3% (n = 220,000); AID 1030
Target sequence (P00352 whole entry, looked up): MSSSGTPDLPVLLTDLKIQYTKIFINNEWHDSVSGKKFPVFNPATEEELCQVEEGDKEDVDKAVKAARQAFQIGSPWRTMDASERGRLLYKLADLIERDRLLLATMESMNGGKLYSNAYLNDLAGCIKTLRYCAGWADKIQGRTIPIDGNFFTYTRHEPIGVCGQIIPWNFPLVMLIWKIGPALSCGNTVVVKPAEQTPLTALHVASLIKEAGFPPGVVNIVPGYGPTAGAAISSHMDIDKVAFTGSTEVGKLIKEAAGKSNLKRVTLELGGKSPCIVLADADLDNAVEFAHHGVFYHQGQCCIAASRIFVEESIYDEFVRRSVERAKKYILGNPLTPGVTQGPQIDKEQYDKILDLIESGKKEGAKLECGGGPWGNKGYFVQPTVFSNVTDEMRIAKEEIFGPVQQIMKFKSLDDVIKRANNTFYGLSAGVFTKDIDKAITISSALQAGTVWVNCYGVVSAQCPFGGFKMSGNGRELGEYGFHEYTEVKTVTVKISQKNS
KinaseGlo FLuc: Kinase-Glo luciferase inhibition (counter-screen); Q27757; Kinase-Glo luciferase, ATP luminescence, 8 min; Potency, µM (highest dose often 38.3 µM), most hits filed as inhibitors; actives 0.28% (n = 200,000); active means well fitted inhibition curve with a large enough effect; inconclusive means small, poorly fitted or top-dose-only effect; further: nearly all actives have a fitted effect of over 60% in size
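Luminescence was the read-out, taken after 8-minute incubation at ambient temperature. Luciferase turned over luciferin with 10 uM ATP in imidazole pH 7.2 buffer containing KCl, MgCl2, Tween 20 and BSA.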
PNC inhibitor: inhibitors of perinucleolar compartment assembly; PC3M PTB-GFP, PNC prevalence imaging, 16 h; stronger effect = lower value; AID 2417; actives 3.1% (n = 140,000); activity change (PNC), negative = inhibition, % at 10 µM;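 active means readout at or below -70, meaning at least 70% loss of cells showing the perinucleolar compartment, a nuclear body marking cancer cells; inconclusive means readout between -30 and a set limit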
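Read-out is percentage of cells bearing a perinucleolar compartment, from automated 20x imaging of fixed, Hoechst-stained PC3M PTB-GFP cells. Cells were seeded 4 h, then exposed 16 h to compound (23 nl of library stock) in duplicate plates.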
LMNA splice mod: changes lamin A minigene splicing in HeLa cells; actives 0.01% (n = 200,000); HeLa LMNA splicing GFP/RFP minigene ratio, 48 h; Potency, µM (doses to about 46.1 µM), actives largely listed as inhibitors; active means well fitted inhibition curve with a large enough effect in the signal ratio, with a control signal flat, not every such curve was filed as active; inconclusive means small, poorly fitted or top-dose-only effect, or effect the other way, or a change in a side signal; the % refers to the signal ratio
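S3 HeLa cells stably expressing lamin A-EGFP splicing minigene plus DsRed2, 600 cells/well, 48 h compound exposure at 37C. Laser-scanning cytometry; analysed as GFP (500-530 nm)/RFP (575-640 nm) total intensity ratio; 0.5% DMSO vehicle.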
Hits are given with their value; i = inactive; ? = inconclusive; nt = no result shown; ! = not confirmed by another sample; [ ] = remark or other dose. Hits are enriched below; roughly 10% of the tested compounds scored in any of these assays. Unless noted, the call rests on the fitted dose curve; in most records, active means well fitted inhibition curve with a large enough effect (not every such curve was filed as active); inconclusive means small, poorly fitted or top-dose-only effect, or another doubt; inactive means no such curve, though single readings can be large or run the other way.

SMILES	IMPase cell inh	HPGD inh	ALDH1A1 inh	KinaseGlo FLuc	PNC inhibitor	LMNA splice mod
CCN1C(=O)C(CC(=O)Nc2ccc(OC)cc2)N(Cc2cccs2)C1=S (centres undefined)	i	i	i	i	i	i
COc1ccc(C2=CC(c3ccc(OC)c(OC)c3)NC(=S)N2)cc1 (centres undefined)	?	?	?	i	?	?
COc1cccc(C(=O)C(C#N)=C(SC)SC)c1	nt	nt	7.1µM	nt	nt	nt
CCOc1ccc(C(=O)Nc2ccc3oc(-c4ccc5ccccc5c4)nc3c2)cc1	i	nt	nt	nt	nt	nt
C#CCCCO/N=C1/C[C@@H](O)[C@@H](O)[C@@H]2[C@@H]3C(=O)N(Cc4ccc5c(c4)OCO5)C(=O)[C@H]3CC[C@H]12	nt	nt	i[13.5 µM]	nt	nt	nt
CCOC(=O)C1=C(C)NC(SCC(=O)OC)=C(C#N)C1c1ccc(C(=O)OC)cc1 (centres undefined)	i	?	?	i	i	i
CC1(C)O[C@@H]2O[C@H]([C@@H]3COC(C)(C)O3)[C@H](N)[C@H]2O1	nt	i	i[13.5 µM]	i[7.66 µM]	nt	nt
O=c1c2oc3ccccc3c2ncn1Cc1ccc(Br)cc1	nt	nt	nt	nt	nt	i
Cc1ccccc1-c1ccc2ncnc(N3CCOCC3)c2c1	nt	nt	22µM	nt	nt	?
COc1ccc(/C=C/C(=O)c2ccc(C)s2)cc1	i	?	?	i	nt	nt
Cc1ccc(CC(=O)NCc2ccc3c(c2)OCO3)cc1	i	i	i	i	i	i
Cc1nc(N2CCOCC2)c2c(C(=O)N3CCN(c4cc(Cl)ccc4C)CC3)c(C)oc2n1	nt	nt	nt	nt	nt	i
Cc1ccc2c(c1)Oc1ccc(NC(=O)CCl)cc1C(=O)N2	nt	nt	11µM	i	nt	nt
Cc1nn(-c2ccc3ccccc3c2)c(=O)c2ccccc12	nt	nt	20µM	i	nt	i[9.22 µM]
Cn1c(=O)c(-c2cccc(F)c2)nc2cncnc21	nt	nt	?	nt	nt	i
O=C1C[C@@H](O)[C@@H](O)[C@H]2[C@@H]3C(=O)N(Cc4ccccc4)C(=O)[C@@H]3CC[C@H]12	nt	nt	i[13.5 µM]	nt	nt	nt
CCc1cnc2c(c1SCc1cc(OC)cc(OC)c1)c(=O)n(C)c(=O)n2C	nt	nt	nt	nt	nt	i
Cc1ccc(C(=O)CC(=O)COc2ccc(Cl)cc2)cc1	i	?	i	i	i	?
O=C(CSc1ncn(-c2ccccc2)n1)Nc1nc2c(s1)CCCC2	i	?	28µM	i	i	i
COc1cccc(/C=N/N2C(=O)CSC2=S)c1O	nt	25µM	7.1µM	i	?	?
CN1C(=O)C2(Oc3ccccc3C3CC(c4ccccc4)=NN32)c2ccccc21 (centres undefined)	i	i	25.1µM	i	i	?
CCCCN1C(=O)c2ccc(C(=O)Nc3ccccc3N3CCOCC3)cc2C1=O	nt	nt	0.89µM	i	nt	nt
CCOc1ccc2[nH]c(=O)c(CN(CCO)Cc3nnnn3CCc3ccccc3)cc2c1	i	i	?	i	-85	i
Cc1nn(-c2nc3ccccc3[nH]2)c(=O)c2ccccc12	nt	nt	i	1.4µM	nt	i
CC1=C(C(=O)Nc2ccccc2)C2(CCCCC2)C(C#N)=C(S)N1	i	25µM	20µM	i	i	i
SMILES	IMPase cell inh	HPGD inh	ALDH1A1 inh	KinaseGlo FLuc	PNC inhibitor	LMNA splice mod
Cc1cc[n+](-c2nc3ccccc3nc2[N-]S(=O)(=O)c2ccccc2)cc1	i	nt	?	nt	?	i
COC(=O)NC(NC(=S)Nc1ccccc1OC)C(Cl)(Cl)Cl (centres undefined)	i	nt	3.16µM	nt	i	i
COc1ccc(/C=C2\SC(c3ccc(C)cc3)=NC2=O)cc1OC	i	?	?	i	i	i
O=C(COC(=O)Cc1ccsc1)NCc1ccc(Cl)cc1	i	28µM	i	i	i	i
CCc1ccccc1NC(=O)CSC1=C(C#N)C(c2ccc3c(c2)OCO3)C2=C(CCCC2=O)N1 (centres undefined)	i	i	25µM	i	?	i
COc1cccc(S(=O)(=O)Nc2cccc(C(=O)N3CCCCCC3)c2)c1	nt	i	14µM	i	i	?
O=C(NC(Cc1c[nH]c2ccccc12)C(=O)Nc1ccc(F)c([N+](=O)[O-])c1)c1cccs1 (centres undefined)	i	i	i	i	-119.3	?
CCCc1nc(SCc2cccnc2)c2c(=O)n(C)c(=O)n(C)c2n1	i	i	?	i	i	i
Cc1cc([N+](=O)[O-])c(C)cc1-c1ccc(/C=N/NC(=O)Cn2nnnc2N)o1	nt	nt	15µM	i	nt	i[9.22 µM]
c1ccc(Nc2ncnc3ccc(-c4cccnc4)cc23)cc1	nt	i	i	i	nt	?
COc1ccc(C(=O)Nn2c(SCC(=O)NCc3ccco3)nc3ccccc3c2=O)cc1	i	i	i	i	i	i
O=C1OC(c2ccccc2)=C/C1=C/N1CCCCC1	i	?	10µM	i	i	i
Cc1cc(C)nc(SCc2ccc(C(=O)N/N=C3\CC(C)CC(C)(C)C3)cc2)n1 (centres undefined)	i	nt	7.94µM	nt	i	i
Cc1ccc(N/C=C(\C2OC(=O)c3ccccc32)[N+](=O)[O-])c(C)c1 (centres undefined)	nt	nt	3.5µM	i	nt	nt
COc1cc(O)oc1C=Nc1ccc(Cl)cc1Cl	i	?	14.1µM	i	i	i
O=c1c2ccccc2nnn1CSc1nnc(-c2cccnc2)n1-c1ccccc1F	i	nt	?	nt	i	i
COc1cc(Cl)c(NC(=O)c2cc(S(=O)(=O)N3CCOCC3)cn2C)c(OC)c1	nt	nt	nt	nt	nt	i
CCCC1CCc2c(sc(N)c2C(N)=O)C1 (centres undefined)	i	i	10µM	i	i	i
O=C(O)c1cc(-c2ccco2)[nH]n1	nt	i	i	i	-89.0	i
Cc1ccc(C(C(=O)NC(C)(C)C)N(Cc2ccco2)C(=O)Cn2nnc(-c3cccs3)n2)cc1 (centres undefined)	i	i	i	i	i	i
Oc1c(Cl)cc(Cl)cc1Sc1cc(Cl)cc(Cl)c1O	nt	31.6µM!	23.8µM!	i	i	?
Cc1nc2ccc(C(=O)c3ccccc3)cc2[nH]1	i	18µM	?	i	i	i
O=C(/C=C/c1ccc(Cl)cc1)NC(=S)Nc1ccc(N2CCOCC2)c(Cl)c1	i	nt	14µM	nt	i	i
CCn1c(=S)[nH]c2scc(-c3cccs3)c2c1=O	nt	nt	14.1µM	i	nt	i
CCCCC(=O)Nc1nnc(S(=O)(=O)N(CC)c2cc(C)cc(C)c2)s1	nt	nt	nt	nt	nt	i
Cc1ccc(CN2CCN(CCCc3ccccc3)CC2CCO)cc1 (centres undefined)	nt	nt	28µM	i	nt	i
COc1ccc(CC(=O)NCc2ccc3c(c2)CCN3C(=O)c2ccc(C)cc2)cc1OC	nt	nt	nt	nt	nt	i
CC(C)OC(=O)c1sc2nc(-c3ccccc3)ccc2c1N	?	?	?	i	-100.0	i
CCOC(=O)c1c(NC(=O)c2ccccc2Br)sc2c1CCc1ccccc1-2	i	14µM	?	i	i	i
Cc1nn(C)cc1CNC(=O)Nc1ccc(Cl)c(Cl)c1	i	15.8µM	i	i	i	i
